Assay outcomes: PubChem BioAssay, The Scripps Research Institute Molecular Screening Center
MITF primary = human MITF inhibition, primary screen | O75030 | AlphaScreen MITF homodimerization, bead proximity signal | inhibition, % at 2.6 µM | actives 0.91% (n = 650,000) | AID 1259374; in the data active = inhibition above about 50%;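 also: 0% = vehicle wells with protein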
Target sequence (O75030 whole entry, looked up): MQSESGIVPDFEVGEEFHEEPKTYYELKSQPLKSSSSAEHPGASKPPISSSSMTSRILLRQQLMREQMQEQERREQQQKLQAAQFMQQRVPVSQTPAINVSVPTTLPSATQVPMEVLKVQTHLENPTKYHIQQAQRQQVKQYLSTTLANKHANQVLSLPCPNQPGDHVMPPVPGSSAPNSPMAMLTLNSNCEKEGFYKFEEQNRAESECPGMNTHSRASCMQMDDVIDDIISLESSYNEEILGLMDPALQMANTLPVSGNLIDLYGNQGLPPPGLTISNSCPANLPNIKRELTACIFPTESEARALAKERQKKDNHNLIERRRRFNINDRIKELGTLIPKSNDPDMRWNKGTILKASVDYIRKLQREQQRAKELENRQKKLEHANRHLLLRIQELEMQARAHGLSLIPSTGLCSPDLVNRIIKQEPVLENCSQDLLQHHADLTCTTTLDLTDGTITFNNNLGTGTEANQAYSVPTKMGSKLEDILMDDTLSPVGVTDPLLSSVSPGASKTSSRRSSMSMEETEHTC
FBW7 activator = activators of human E3 ligase FBW7; normalized activity (activation), % at 26.1 µM; actives 0.13% (n = 650,000); AlphaScreen FBW7–phospho-cyclin E peptide binding, activator screen; AID 1259310; in the data active = normalized activity above about 1.9%;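 also: purified mutant Fbw7 with reduced substrate affinity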
GPR151 ag = activates the human receptor GPR151; Q8TDV0; PathHunter beta-arrestin GPR151 cells, luminescence; activation, % at 11.2 µM; actives 1% (n = 650,000); in the data active = activation above about 4.9%;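 also: 0% = median of compound wells and 100% = cells with positive control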
TEAD-YAP block = TEAD-YAP interaction inhibition | HEK-TIYL cells, TEAD-Gal4/YAP UAS-luciferase luminescence | inhibition, % at 9.12 µM | actives 1.4% (n = 640,000) | AID 1259422; in the data active = inhibition above about 32%;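 also: 0% = median of test compound wells and 100% = reference inhibitor wells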
* = called active by the depositor; ! = not confirmed by another sample. In the library only some 3.5% were active in any assay of this set; here they are far more common.

SMILES | MITF primary | FBW7 activator | GPR151 ag | TEAD-YAP block
CCOC(=O)c1c(/N=c2\oc3c(OC)cccc3cc2C(=O)Nc2ccc(OC)cc2)sc2c1CCCC2 | -12 | 0 | 2 | 36*
O=C(NC1CC1)c1ccc(-c2nc(C(=O)Nc3ccc(Oc4ccccc4)cc3)cs2)cc1 | 6 | 0 | 1 | 33*
COc1ccc(N=C2NC(=O)/C(=C/c3c(OC)ccc4ccccc34)S2)cc1 | -2 | 0 | -1 | 36*
Oc1c(CN2CCCCC2)cc(Br)c2cccnc12 | 98* | -1 | 0 | 58*
c1cncc(Nc2nc(Nc3ccc(N4CCOCC4)cc3)c3[nH]cnc3n2)c1 | 3 | 0 | 1 | 37*
COc1cccc(NC(=O)c2oc3ccc4c(c3c2C)C(=O)CC(C)(C)O4)c1 | 6 | 0 | -11 | 92*
CCc1ccc(C(=O)N/N=C/c2cc(Br)c(O)c(Br)c2O)nc1 | 67* | -1 | -1 | 72*
O=[N+]([O-])c1ccc(/C=C/c2nc3ccc([N+](=O)[O-])cc3[nH]2)cc1 | 2 | 0 | 2 | 4
COc1cc(NC(=O)c2csc(N3CCN(Cc4ccc5c(c4)OCO5)CC3)n2)cc(OC)c1OC | 3 | 0 | 3 | 41*
COc1ccccc1C(=O)[C@H]1C(=O)N[C@@]23CCN(C)C[C@@H]2[C@@H]1c1cccc(OC)c1O3 | -3 | 0 | 0 | -8
COc1ccccc1/C=C1/SC(=S)N(CCCCCC(=O)O)C1=O | 2 | 0 | -1 | 58*
Oc1ccc2nc(-c3ccccc3)[nH]c2c1 | 2 | 0 | -4 | -9
CCCOc1ccc(S(=O)(=O)NCc2ccncc2)c2ccccc12 | 16 | 0 | 0 | 32*
CC(=O)Nc1ccc(S(=O)(=O)N(C)Cc2ccccc2)cc1 | -11 | 0 | 1 | 0
Clc1ccc(CN2CCN(Cc3ccc(Cl)cc3)C2c2cccc(Br)c2)cc1 | -5 | 0 | -1 | 3
Cc1nccn1CCNC(=O)c1cccn(C)c1=O | 7 | 0 | 1 | 0
O=C(CN1Cc2ccccc2C1)N1CCCC(c2ncncc2-c2ccncc2)C1 (stereo not drawn) | 16 | 3.3* | 0 | 4
O=C(CCl)N1CCN(c2ccc([N+](=O)[O-])cc2)CC1 | 7 | 0 | 0 | 34*
CC(C)n1cnc2c(NCc3nc4ccccc4[nH]3)nc(-c3ccc(C(N)=O)cc3)nc21 | 5 | 0 | -1 | 77*
N#Cc1c(NC(=O)C2CC2c2ccccc2)sc2c1CCC2 (stereo not drawn) | -16 | 0 | 3 | 43*
COc1ccc(C(NC(C)=O)c2cc([N+](=O)[O-])c3cccnc3c2O)cc1 (stereo not drawn) | 48 | -1 | 1 | -8
CC(C)c1ccc(C(=O)Nc2ccccc2C(N)=O)cc1 | 9 | 0 | 1 | 33*
COc1ccccc1NC(=S)Nc1ccc(N2CCOCC2)cc1 | 18 | 0 | -2 | 33*
O=S(=O)(c1ccc(Nc2ccc(-c3ccccc3F)nn2)cc1)N1CCCCC1 | 16 | 0 | 0 | -2
O=C1CCCN1CCn1cnc2c(NC3CC3)nc(-c3ccccc3)nc21 | 20 | 1 | -2 | -2
SMILES | MITF primary | FBW7 activator | GPR151 ag | TEAD-YAP block
CN(C)c1ccc(C2N(C)c3ccccc3N2C)cc1 | 8 | 0 | 0 | 47*
O=C(Cc1csc(N2CCOCC2)n1)N/N=C/c1ccc(O)c(O)c1O | 66* | -1 | 0 | 4
CCOC(=O)c1c(-c2ccc(OC)cc2)oc2ccc(OCC)cc12 | -12 | 0 | -1 | -5
CC(C)(C)c1ccc(NC(=O)c2cnc3ccccn23)cc1 | 21 | 1 | -1 | 55*
O=C1CC2(CCN(C(=O)c3ccco3)CC2)Oc2ccccc21 | -13 | 0 | 0 | -4
O=C(NCc1ccccn1)c1ccc(Cl)c(Cl)c1 | -29 | 0 | 0 | -25
CCOC(=O)CS(=O)(=O)c1ccc(C(=O)N2CCN(c3cccc(C)c3C)CC2)cc1[N+](=O)[O-] | -3 | 0 | 1 | 34*
COc1cc(C2C=C(c3cccs3)Nc3ncnn32)cc(OC)c1OC (stereo not drawn) | 18 | 0 | -1 | 65*
CCOC(=O)c1[nH]c(C)c(C(=O)Nc2cc(C)ccc2C)c1C | 2 | 0 | 0 | 40*
Cc1nc(C(C)NC(=O)c2cc(COc3ccc(F)cc3F)on2)cs1 (stereo not drawn) | 9 | 2.0* | 0 | -4
COc1ccc(C2Oc3c(OC)cccc3C3CC(c4ccco4)=NN32)cc1 (stereo not drawn) | 13 | 0 | -1 | -68
N=C1C(c2nc3ccccc3s2)=C(O)CN1/N=C/c1ccc(O)c(O)c1O | 56* | 0 | -1 | -11
Cc1ccc(N2C(=O)CSC2c2cccc([N+](=O)[O-])c2)cc1F (stereo not drawn) | 0 | 0 | -1 | 34*
O=C1c2ccccc2C(=O)N1CC1c2ccccc2CCN1S(=O)(=O)c1ccc(F)cc1F (stereo not drawn) | 4 | 0 | -2 | 8
CCCCCOC(=O)CSc1nc(N)c2c3c(sc2n1)CCCC3 | 1 | 0 | -1 | -5
COC(=O)c1c(-c2ccc(C)c(C)c2)csc1NC(=O)/C=C/C(=O)O | -11 | 0 | 1 | 33*
O=C(CN(C(=O)c1ccc(Cl)nc1)C1CCCC1)NCc1ccc2c(c1)OCO2 | -3 | 0 | 0 | 6
CC(=O)Nc1ccc(Nc2ccnc(Nc3nccc4ccccc34)n2)cc1 | 25 | 0 | 0 | 48*
COc1cc(/C=C2/C(=N)N3N=C(C(F)(F)F)SC3=NC2=O)ccc1OCCOc1cc(C)ccc1C | -6 | 0 | 0 | 5
CC1Cc2ccccc2N1C(=O)CSc1nnc(CSc2ncccn2)n1C (stereo not drawn) | -8 | 0 | 0 | 9
O=[N+]([O-])c1cccc(C(Nc2ccccn2)c2ccc3cccnc3c2O)c1 (stereo not drawn) | 14 | 0 | -1 | 79*
COc1cc(CNc2ccc3c(c2)CCN3C(C)=O)cc(OC)c1OC | 1 | 0 | 0 | 67*
CCc1nccn1S(=O)(=O)c1cc(Br)c(C)cc1OC | 3 | 0 | 2 | 4
O=C(O)CCNc1cc(N2CCCCC2)c2noc3c2c1C(=O)c1ccccc1-3 | 89* | 0 | 3 | 14
CCOC(=O)c1cnn(-c2ccnc(Nc3ccc(N4CCOCC4)cc3)c2)c1N | 21 | 0 | 3 | -5
SMILES | MITF primary | FBW7 activator | GPR151 ag | TEAD-YAP block
Cc1cc(OCC(=O)Nc2ccc3oc(-c4ccccc4Br)nc3c2)cc(C)c1Cl | 25 | 2.0* | 3 | 3
COc1ccc(-c2nsc3c(N4CCOCC4)ncnc23)cc1 | -22 | 0 | 0 | 82*
CSc1nsc(SC)c1C(=O)Nc1ccc(Br)c(C)c1 | -6 | 0 | -1 | -6
COc1ccc(CCNc2nc(-c3c(C)nn(C)c3C)nc3c2ncn3C(C)C)cc1 | 3 | 0 | 4 | -25
O=C(N/N=C/c1ccc(O)c(O)c1O)c1ccccn1 | 108* | -1 | -3 | -42
COc1ccc(S(=O)(=O)N(C)C)cc1NC(=O)CN1C(=O)CN(C)C1=O | 11 | 0 | -2 | 1
CC1=NN(c2cccc(Cl)c2)C(=O)/C1=C\c1ccc(OCc2ccccc2)cc1 | -13 | -1 | -4 | 0
CCOc1ccccc1NC(=O)Cn1c(=O)n(Cc2ccco2)c(=O)c2oc3ccccc3c21 | 24 | 1 | -1 | 8
CC(C)COc1ccc(C(=O)NCCCCCC(=O)O)cc1 | -9 | 0 | 1 | 47*
